From PubChem BioAssay (Tox21)
Several values for one entry are separate records, joined by “and”; a condition that tells them apart may be missing. Equal entries are not always repeated. Records with an inconclusive call do not appear. A call without a number means that no potency is given here. Where a structure was tested more than once in an assay, its records may differ in their call. Activity calls are given as the source filed them. Unless noted, calls come from the whole dose curve; as a rule, active = well fitted curve in the direction sought with a large enough effect in the repeat runs; inconclusive = weak or mixed curves; inactive = no such curve, though single readings can be large; an effect the other way counts as inactive or inconclusive.

What was measured:
[1] = qHTS assay to identify small molecule agonists of the androgen receptor (AR) signaling pathway in the presence of an antagonist - cell viability counter screen (AID 1259379); note: nearly all actives have a fitted effect of over 25% in size; note: potency is the fitted concentration of half-maximal effect;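 for activity change, negative = cytotoxicity: MDA-kb2 human breast cancer cells carrying an MMTV luciferase reporter; series mostly up to about 92 µM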
Summary of the method: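 Cytotoxicity counter-screen run in the same wells as the nilutamide-challenged (3.0 µM final) AR agonist assay in MDA-kb2 cells. Compounds tested at 15 concentrations for 16 h, 37 °C without CO2; CellTiter-Fluor fluorescence read.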

[2] = qHTS assay to identify small molecule agonists of the estrogen receptor beta (ER-beta) signaling pathway - cell viability counter screen (AID 1259380); note: nearly all actives have a fitted effect of over 30% in size; note: potency is the fitted concentration of half-maximal effect
Summary of the method: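 Cell viability counter screen: CellTiter-Glo luminescence (30 min, room temperature) measured in the same wells as the beta-lactamase readout, after 16 hr compound exposure at 37C of ER-beta-bla HEK293T cells in 2% charcoal-stripped FBS medium.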

[3] = qHTS assay to identify small molecule antagonists of the estrogen receptor beta (ER-beta) signaling pathway - cell viability counter screen (AID 1259382); note: nearly all actives have a fitted effect of over 55% in size; note: potency is the fitted concentration of half-maximal effect; for activity change, negative = cytotoxicity: series mostly up to about 92 µM
Summary of the method: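 Cytotoxicity was measured in the same wells by CellTiter-Glo luminescence after 30 min at room temperature. Cells were ER-beta-bla HEK293T in charcoal-stripped serum, given compound together with 1 nM E2 and incubated 16 h at 37C.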

[4] = biological target: Estrogen receptor (Homo sapiens) (UniProt P03372); test: qHTS assay to identify small molecule agonists of the estrogen receptor alpha (ER-alpha) signaling pathway in the presence of an antagonist (AID 1259383; calls by dose curve; note: top concentration of the series differs between compounds; nearly all actives have a fitted effect of over 15% in size)
Summary of the method: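 Agonist-mode confirmation run in the presence of 10.0nM (final) ICI-182,780 antagonist. The reporter was ERE-driven luciferase in VM7Luc4E2 cells, grown in charcoal-stripped serum. Cells were exposed to 15-concentration compound series for 22hr, then ONE-Glo luminescence was read.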

[5] = qHTS assay to identify small molecule agonists or antagonists of the thyroid stimulating hormone receptor (TSHR) signaling pathway - wild type cell line counter screen (AID 1259384; calls by dose curve)
Summary of the method: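 Wild-type HEK293 cells were plated 18 h at 37 C/5% CO2, pin-dosed with compound plus Ro20-1724 medium, held 30 min at room temperature, then given cAMP-d2 and anti-cAMP-cryptate; fluorescence was read after 1 h. Fifteen concentrations, triplicate.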

[6] = biological target: Thyrotropin receptor (Homo sapiens) (UniProt P16473); test: qHTS assay to identify small molecule antagonists of the thyroid stimulating hormone receptor (TSHR) signaling pathway (AID 1259385; calls by dose curve; note: nearly all actives have a fitted effect of over 20% in size)
Summary of the method: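 TSHR-HEK293 cells were plated and held 18 h at 37C/5% CO2, then given compound plus Ro20-1724 and stimulated with TSH at 1.5 ng/mL final. After 30 min at room temperature, cAMP was detected with cAMP-d2/anti-cAMP-cryptate (1 h) by fluorescence.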

[7] = qHTS assay to identify small molecule antagonists of the progesterone receptor (PR) signaling pathway - cell viability counter screen (AID 1346798); note: nearly all actives have a fitted effect of over 50% in size; note: potency is the fitted concentration of half-maximal effect; for activity change, negative = cytotoxicity: series mostly up to about 92 µM
Summary of the method: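 Cytotoxicity read as CellTiter-Glo luminescence (30 min, room temperature) in the same wells as the beta-lactamase readout. HEK293T PR-UAS-bla cells in charcoal-stripped 2% FBS received compound and R5020, then 16 h at 37C, 5% CO2.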

[8] = qHTS assay to identify small molecule agonists of the progesterone receptor (PR) signaling pathway - cell viability counter screen (AID 1346799; calls by dose curve; note: nearly all actives have a fitted effect of over 45% in size; note: potency is the fitted concentration of half-maximal effect)
Summary of the method: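 Cytotoxicity measured by CellTiter-Glo luminescence (30 min, RT) in the same wells as the PR beta-lactamase agonist read. Those HEK293T cells had 16 h compound treatment at 37 C in 2% charcoal-stripped FBS medium.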

[9] = qHTS assay to identify small molecule antagonists of the TGF-beta/Smad signaling pathway - cell viability counter screen (AID 1346824); note: nearly all actives have a fitted effect of over 50% in size; note: potency is the fitted concentration of half-maximal effect
Summary of the method: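 SBE-bla HEK 293T cells were plated overnight at 37 C, then given compounds in DMSO plus TGF-beta1 (added as 0.25 ng/mL solution) for 5 hr. After the bla read, CellTiter-Glo was added to the same wells and luminescence read after 30 min at room temperature.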

[10] = qHTS assay to identify small molecule agonists of the TGF-beta/Smad signaling pathway - cell viability counter screen (AID 1346829); note: nearly all actives have a fitted effect of over 45% in size; note: potency is the fitted concentration of half-maximal effect; for activity change, negative = cytotoxicity: top concentration of the series differs between compounds
Summary of the method: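 SBE-bla HEK 293T cells plated overnight, compound exposure 5 hr at 37 C. Viability read in the same wells by CellTiter-Glo luminescence after 30 min at room temperature, following the beta-lactamase read.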

[11] = qHTS assay to identify small molecule agonists of the TGF-beta/Smad signaling pathway (AID 1346859; active = well fitted activation curve with a large enough effect in the signal ratio in the repeat runs, not every such curve was filed as active; the % refers to the signal ratio; note: series mostly up to about 77 µM)
Summary of the method: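 Fluorescence (ex 405 nm; em 460 and 530 nm) was read 2 h after LiveBLAzer FRET substrate at RT. The preceding compound treatment of overnight-plated SBE-bla HEK293T cells lasted 5 h at 37 C.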

[12] = biological target: Thyrotropin-releasing hormone receptor (Homo sapiens) (UniProt P34981); test: qHTS assay to identify small molecule antagonists of the thyrotropin-releasing hormone receptor (TRHR) signaling pathway (AID 1346877; active = well fitted inhibition curve with a large enough effect in the repeat runs, not every such curve was filed as active; note: potency is the fitted concentration of half-maximal effect; for activity, negative = inhibition: series mostly up to about 51 µM)
Summary of the method: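 Antagonist mode: after a 5 min room-temperature compound exposure, cells were stimulated with 1 nM (final) TRH. Dye-loaded TRHR-HEK293 cells were used, and calcium-dependent fluorescence was followed for 3 min, with 15-point titrations run in triplicate.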

[13] = biological target: Thyrotropin-releasing hormone receptor (Homo sapiens) (UniProt P34981); test: qHTS assay to identify small molecule agonists of the thyrotropin-releasing hormone receptor (TRHR) signaling pathway (AID 1346891; calls by dose curve; note: potency is the fitted concentration of half-maximal effect; for activation: series mostly up to about 58 µM)
Summary of the method: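 Agonist-mode intracellular calcium readout: kinetic fluorescence over 3 min at 1 s intervals after compound addition to TRHR-HEK293 cells (18 h seeded, 2 h dye-loaded at 37 C). Fifteen concentrations, triplicates.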

[14] = qHTS assay to identify small molecule antagonists of the sonic hedgehog signaling (Shh) pathway (AID 1259369; calls by dose curve; note: nearly all actives have a fitted effect of over 45% in size; note: potency is the fitted concentration of half-maximal effect)
Summary of the method: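 Antagonist mode: compound added to 3T3 Gli1-Luc cells followed by conditioned-medium stimulation, 24 h at 37 C, 5% CO2. Inhibition taken as loss of Gli1-driven luciferase luminescence.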

[15] = biological target: Progesterone receptor (Homo sapiens) (UniProt P06401); test: qHTS assay to identify small molecule agonists of the progesterone receptor (PR) signaling pathway (AID 1346784; calls by dose curve; note: nearly all actives have a fitted effect of over 30% in size)
Summary of the method: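 Agonist qHTS: compounds pinned onto 3,000 PR-UAS-bla HEK 293T cells per well in charcoal-stripped serum medium, 16hr at 37C, then beta-lactamase activity measured by LiveBLAzer FRET fluorescence after 2 hours at room temperature.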

[16] = qHTS assay to identify small molecule agonists of the estrogen receptor alpha (ER-alpha) signaling pathway in the presence of an antagonist - cell viability counter screen (AID 1259386); note: series mostly up to about 92 µM; nearly all actives have a fitted effect of over 30% in size
Summary of the method: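 Compounds tested at 15 concentrations for 22 h at 37C alongside 10.0nM (final) ICI-182,780 antagonist, in VM7Luc4E2 cells grown in phenol red-free, charcoal-stripped medium. Viability read by CellTiter-Fluor fluorescence after 1 h reagent incubation.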

[17] = biological target: Progesterone receptor (Homo sapiens) (UniProt P06401); test: qHTS assay to identify small molecule antagonists of the progesterone receptor (PR) signaling pathway (AID 1346795; active = well fitted inhibition curve with a large enough effect in the signal ratio in the repeat runs, not every such curve was filed as active; the % refers to the signal ratio)
Summary of the method: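 Antagonist mode with agonist R5020 at 1 nM final and 16 hr incubation at 37C. Reporter was beta-lactamase driven by UAS in HEK293T (PR-UAS-bla), 2% charcoal-stripped serum; signal from LiveBLAzer FRET substrate, 2 hr at room temperature.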

[18] = biological target: Estrogen receptor beta (Homo sapiens) (UniProt Q92731); test: qHTS assay to identify small molecule agonists of the estrogen receptor beta (ER-beta) signaling pathway (AID 1259377; active = well fitted activation curve with a large enough effect in the signal ratio in the repeat runs, not every such curve was filed as active; the % refers to the signal ratio)
Summary of the method: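 Ratiometric beta-lactamase FRET read-out came after 2 h substrate loading at room temperature. It followed 16 h compound treatment at 37C of GripTite HEK293T cells carrying a UAS-bla reporter, plated in 2% charcoal-stripped FBS medium.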

[19] = biological target: Estrogen receptor beta (Homo sapiens) (UniProt Q92731); test: qHTS assay to identify small molecule antagonists of the estrogen receptor beta (ER-beta) signaling pathway (AID 1259378; active = well fitted inhibition curve with a large enough effect in the signal ratio in the repeat runs, not every such curve was filed as active; the % refers to the signal ratio)
Summary of the method: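 ER-beta-UAS-bla HEK293T (GripTite) cells in 2% charcoal-stripped FBS medium were preincubated 6 hr at 37C, dosed with compound, then stimulated with 1 nM E2 (final) for 16 hr; beta-lactamase reporter read by B/G FRET fluorescence after 2 hr substrate loading.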

Sequence of Thyrotropin receptor (Homo sapiens) (P16473 whole entry, looked up): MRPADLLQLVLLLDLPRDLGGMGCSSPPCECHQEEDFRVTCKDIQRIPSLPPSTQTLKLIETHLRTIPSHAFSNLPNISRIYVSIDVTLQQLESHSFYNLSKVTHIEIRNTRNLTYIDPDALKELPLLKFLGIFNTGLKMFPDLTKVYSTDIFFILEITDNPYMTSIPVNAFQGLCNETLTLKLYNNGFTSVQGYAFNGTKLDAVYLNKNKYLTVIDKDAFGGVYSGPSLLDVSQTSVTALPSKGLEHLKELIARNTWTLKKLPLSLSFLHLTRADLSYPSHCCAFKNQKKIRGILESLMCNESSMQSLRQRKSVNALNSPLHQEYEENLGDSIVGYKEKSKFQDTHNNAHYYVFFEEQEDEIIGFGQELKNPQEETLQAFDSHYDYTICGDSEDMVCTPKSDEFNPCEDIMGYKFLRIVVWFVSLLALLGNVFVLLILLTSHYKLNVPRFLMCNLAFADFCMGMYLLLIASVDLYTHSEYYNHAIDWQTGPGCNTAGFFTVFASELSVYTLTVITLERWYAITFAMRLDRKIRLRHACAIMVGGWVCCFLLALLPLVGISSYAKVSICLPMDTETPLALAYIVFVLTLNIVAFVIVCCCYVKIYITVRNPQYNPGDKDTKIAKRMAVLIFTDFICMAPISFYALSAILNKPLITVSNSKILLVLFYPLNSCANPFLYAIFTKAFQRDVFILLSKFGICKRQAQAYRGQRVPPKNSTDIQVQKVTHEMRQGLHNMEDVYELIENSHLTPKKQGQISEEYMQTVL
Sequence of Thyrotropin-releasing hormone receptor (Homo sapiens) (P34981 whole entry, looked up): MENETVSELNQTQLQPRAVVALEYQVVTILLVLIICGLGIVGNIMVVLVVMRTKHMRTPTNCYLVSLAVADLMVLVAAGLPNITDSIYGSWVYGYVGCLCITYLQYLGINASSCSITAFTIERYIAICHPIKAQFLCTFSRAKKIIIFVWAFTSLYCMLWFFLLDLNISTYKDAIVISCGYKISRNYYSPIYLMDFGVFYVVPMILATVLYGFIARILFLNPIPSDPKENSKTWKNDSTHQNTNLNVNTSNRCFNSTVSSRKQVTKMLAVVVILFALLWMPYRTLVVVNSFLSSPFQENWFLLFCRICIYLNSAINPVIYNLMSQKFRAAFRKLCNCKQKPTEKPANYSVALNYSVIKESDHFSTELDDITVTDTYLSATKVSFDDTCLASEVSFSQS
Sequence of Estrogen receptor beta (Homo sapiens) (Q92731 whole entry, looked up): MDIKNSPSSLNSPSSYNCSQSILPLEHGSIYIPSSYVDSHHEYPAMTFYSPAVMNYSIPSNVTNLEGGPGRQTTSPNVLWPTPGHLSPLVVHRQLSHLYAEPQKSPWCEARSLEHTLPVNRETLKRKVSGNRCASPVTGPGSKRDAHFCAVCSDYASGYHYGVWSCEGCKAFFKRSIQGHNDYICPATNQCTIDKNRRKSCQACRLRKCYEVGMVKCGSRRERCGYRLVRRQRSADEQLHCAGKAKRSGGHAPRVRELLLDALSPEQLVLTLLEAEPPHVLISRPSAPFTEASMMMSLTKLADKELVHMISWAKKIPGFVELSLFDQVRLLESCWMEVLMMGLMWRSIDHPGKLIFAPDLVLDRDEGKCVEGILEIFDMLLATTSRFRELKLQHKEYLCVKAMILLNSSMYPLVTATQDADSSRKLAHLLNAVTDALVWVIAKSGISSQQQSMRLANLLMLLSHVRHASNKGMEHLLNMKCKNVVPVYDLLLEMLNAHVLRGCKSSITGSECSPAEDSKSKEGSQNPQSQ
Sequence of Progesterone receptor (Homo sapiens) (P06401 whole entry, looked up): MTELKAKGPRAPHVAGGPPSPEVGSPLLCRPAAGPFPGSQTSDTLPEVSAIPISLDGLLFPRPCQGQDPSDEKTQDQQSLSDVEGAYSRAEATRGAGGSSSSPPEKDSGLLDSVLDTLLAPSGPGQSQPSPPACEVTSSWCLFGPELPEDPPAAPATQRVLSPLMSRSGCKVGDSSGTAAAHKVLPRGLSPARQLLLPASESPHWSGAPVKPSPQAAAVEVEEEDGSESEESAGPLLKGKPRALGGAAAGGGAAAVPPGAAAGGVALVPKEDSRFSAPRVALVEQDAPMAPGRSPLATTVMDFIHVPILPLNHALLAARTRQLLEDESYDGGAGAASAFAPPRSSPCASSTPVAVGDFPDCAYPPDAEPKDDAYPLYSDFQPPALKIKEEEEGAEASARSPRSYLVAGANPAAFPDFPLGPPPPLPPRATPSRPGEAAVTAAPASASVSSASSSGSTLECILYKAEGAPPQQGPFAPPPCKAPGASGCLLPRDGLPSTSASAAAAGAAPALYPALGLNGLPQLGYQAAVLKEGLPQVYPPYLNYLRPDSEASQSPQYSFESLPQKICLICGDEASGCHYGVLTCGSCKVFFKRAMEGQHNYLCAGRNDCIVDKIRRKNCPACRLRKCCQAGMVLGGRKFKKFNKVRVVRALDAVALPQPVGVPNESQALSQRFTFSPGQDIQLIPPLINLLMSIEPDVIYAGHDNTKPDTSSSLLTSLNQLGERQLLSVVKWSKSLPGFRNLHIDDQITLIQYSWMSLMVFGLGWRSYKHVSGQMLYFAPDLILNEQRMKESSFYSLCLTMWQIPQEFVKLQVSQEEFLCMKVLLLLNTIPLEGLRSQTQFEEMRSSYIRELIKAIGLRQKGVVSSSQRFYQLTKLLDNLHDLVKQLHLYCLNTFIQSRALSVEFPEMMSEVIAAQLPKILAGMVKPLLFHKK
Sequence of Estrogen receptor (Homo sapiens) (P03372 whole entry, looked up): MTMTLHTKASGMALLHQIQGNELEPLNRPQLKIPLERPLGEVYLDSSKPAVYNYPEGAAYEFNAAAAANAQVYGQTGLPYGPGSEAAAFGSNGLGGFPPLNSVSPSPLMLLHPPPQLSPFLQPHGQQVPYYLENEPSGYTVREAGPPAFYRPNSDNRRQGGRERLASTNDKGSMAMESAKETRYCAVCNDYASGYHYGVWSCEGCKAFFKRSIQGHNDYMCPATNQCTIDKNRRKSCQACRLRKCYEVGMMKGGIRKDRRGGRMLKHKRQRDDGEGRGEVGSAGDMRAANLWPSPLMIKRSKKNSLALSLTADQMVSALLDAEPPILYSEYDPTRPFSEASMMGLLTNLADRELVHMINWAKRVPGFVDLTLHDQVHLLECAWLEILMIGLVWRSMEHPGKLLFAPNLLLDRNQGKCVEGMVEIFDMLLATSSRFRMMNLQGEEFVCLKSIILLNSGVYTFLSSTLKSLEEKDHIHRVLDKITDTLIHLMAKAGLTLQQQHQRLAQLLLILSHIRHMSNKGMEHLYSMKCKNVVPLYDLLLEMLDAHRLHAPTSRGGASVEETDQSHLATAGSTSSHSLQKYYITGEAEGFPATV

## Cc1cc(Cc2cc(C)cc(C(C)(C)C)c2O)c(O)c(C(C)(C)C)c1
[1]
  Potency: 61.4 µM (active) and 68.6 µM (active)
[2]
  Potency: 13.8 µM (active) and 21.7 µM (active)
[3]
  Potency: 17.3 µM (active) and 21.7 µM (active)
[4]
  Potency: inactive
[5]
  Potency: inactive
[6]
  Potency: inactive
[7]
  Potency: 43.5 µM (active) and 48.6 µM (active)
[8]
  Potency: 27.4 µM (active)
[9]
  Potency: 49.2 µM (active) and 54.9 µM (active)
[10]
  Potency: 43.9 µM (active) and 54.9 µM (active)
[11]
  outcome: inactive
[12]
  Potency: inactive
[13]
  Potency: inactive

## CNC1(C)C2CCC(C2)C1(C)C (stereo not drawn)
[14]
  Potency: inactive
[1]
  Potency: inactive
[2]
  Potency: inactive
[3]
  Potency: inactive
[5]
  Potency: inactive
[15]
  Potency: inactive
[7]
  Potency: inactive
[8]
  Potency: inactive
[9]
  Potency: inactive
[10]
  Potency: inactive
[11]
  outcome: inactive
[12]
  Potency: inactive
[13]
  Potency: inactive

## NC(Cc1ccc(Cl)cc1)C(=O)O (stereo not drawn)
[14]
  activity change, negative = inhibition: 23.4% [at 0.349 µM] (inactive)
[1]
  activity change, negative = cytotoxicity: 4.35% [at 0.35 µM] (inactive)
[2]
  activity change, negative = cytotoxicity: -2.17% [at 0.349 µM] (inactive)
[3]
  activity change, negative = cytotoxicity: -0.284% [at 0.349 µM] (inactive)
[5]
  cAMP activity change: -3.62% [at 0.349 µM, stronger effect = higher value] (inactive)
[16]
  activity change, negative = cytotoxicity: 2.8% [at 0.349 µM] (inactive)
[15]
  activation: -4.74% [at 0.349 µM] (inactive)
[17]
  activity change, negative = inhibition: -0.261% [at 0.348 µM] (inactive)
[7]
  activity change, negative = cytotoxicity: -9.96% [at 0.348 µM] (inactive)
[8]
  activity change, negative = cytotoxicity: -7.43% [at 0.349 µM] (inactive)
[9]
  viability change, negative = cytotoxic: 4.44% [at 0.29 µM] (inactive)
[10]
  activity change, negative = cytotoxicity: -10.5% [at 0.29 µM] (inactive)
[11]
  activation: 0.242% [at 0.29 µM] (inactive)
[12]
  activity, negative = inhibition: -6.16% [at 0.194 µM] (inactive)
[13]
  activation: 0.0344% [at 0.218 µM] (inactive)

## CC(C)(C)c1ccc(O)c(C(C)(C)C)c1
[18]
  outcome: inactive
[19]
  Potency: inactive
[1]
  Potency: inactive
[2]
  Potency: 48.4 µM (active) and 54.5 µM (active)
[3]
  Potency: 60.9 µM (active)
[4]
  Potency: inactive
[5]
  Potency: inactive
[6]
  Potency: inactive
[16]
  Potency: inactive
[15]
  Potency: inactive
[9]
  Potency: inactive
[11]
  outcome: inactive
[13]
  Potency: inactive

## O=C1OC2(c3ccc(O)cc3Oc3cc(O)ccc32)c2ccccc21
[14]
  Potency: inactive
[2]
  Potency: inactive
[3]
  Potency: inactive
[4]
  Potency: inactive
[5]
  Potency: inactive
[7]
  Potency: inactive
[8]
  Potency: inactive
[9]
  Potency: inactive
[10]
  Potency: inactive
[12]
  Potency: 536 nM (active) and 3.7 µM (active)
[13]
  Potency: 155 nM (active) and 1.69 µM (active)

## C=CC(=O)OCCCCCCCC
[18]
  outcome: inactive
[19]
  Potency: inactive
[1]
  Potency: inactive
[2]
  Potency: inactive
[3]
  Potency: inactive
[4]
  Potency: inactive
[5]
  Potency: inactive
[6]
  Potency: inactive
[16]
  Potency: inactive
[15]
  Potency: inactive
[7]
  Potency: inactive
[8]
  Potency: inactive
[9]
  Potency: inactive
[10]
  Potency: inactive
[11]
  outcome: inactive

## OCCOCCN1CCN(C(c2ccccc2)c2ccc(Cl)cc2)CC1 (stereo not drawn)
[14]
  Potency: 7.59 µM (active) and inactive
[1]
  Potency: 53.8 µM (active) and inactive
[2]
  Potency: 30.2 µM (active)
[3]
  Potency: 26.9 µM (active)
[5]
  Potency: inactive
[6]
  Potency: inactive
[16]
  Potency: inactive
[8]
  Potency: 33.9 µM (active)
[9]
  Potency: inactive
[10]
  Potency: inactive
[11]
  outcome: inactive
[12]
  Potency: inactive

## c1ccc2c(c1)CCCC2C1=NCCN1 (stereo not drawn)
[1]
  Potency: inactive
[2]
  Potency: inactive
[3]
  Potency: inactive
[4]
  Potency: inactive
[5]
  Potency: inactive
[6]
  Potency: inactive
[16]
  Potency: inactive
[15]
  Potency: inactive
[17]
  Potency: inactive
[7]
  Potency: inactive
[8]
  Potency: inactive
[9]
  Potency: inactive
[10]
  Potency: inactive
[11]
  outcome: inactive
[12]
  Potency: inactive
[13]
  Potency: inactive
